High-throughput results: PubChem, National Center for Advancing Translational Sciences (NCATS)
PMP22 txn prim: modulates PMP22 transcription in S16 Schwann cells; S16 Pmp22-F2sN Schwann cells, FLuc/NLuc coincidence luminescence, 24 h; Potency, µM (doses to about 57.5 µM), inactives show at the highest dose activity change, negative = inhibition, actives largely listed as inhibitors; 43,000 compounds, 2% hits; AID 1508649; active = clear falling dose curves in both reporters; inconclusive = both reporters move, but less clearly or upward; inactive = either reporter flat; the % is the NLuc reporter signal; note: potency is the fitted concentration of half-maximal effect; % is set by controls: 0 for no effect and ±100 for the full control effect
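Rat S16 Pmp22-F2sN cells, 500-1,000/well in phenol red-free DMEM + 10% FBS, compound-treated 24 h (37C, 5% CO2). Luminescence: FLuc read, Stop&Glo added, NLuc read.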
OvCa metastasis: ovarian cancer metastasis inhibition, 3D TME model | Potency, µM (top dose mostly 45.8 µM), for inactives: at the highest dose activity change, negative = inhibition, hits mostly inhibitors | 46,000 compounds, 0.1% hits | SKOV3ip1-GFP adhesion/invasion on 3D omental model, fluorescence;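 note: potency is the fitted concentration of half-maximal effect; plate controls were DMSO wells for no effect and tomatine positive control wells for full effect; nearly all actives have a fitted effect of over 65% in size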
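Primary human omental fibroblast/mesothelial 3D culture pre-formed 48 h. SKOV3ip1-GFP cells added with compounds (0.36-46 umol/L), incubated 2 h RT/16 h 37 C, fixed; GFP cells quantified at 488/509 nm.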
p53null 32C tox: kills p53 null cells at the permissive temperature. AID 903. 55,000 compounds, 0.62% hits. H1299-neo p53 null cells, ATP luminescence, 24 h, 32C. Potency, µM (top dose mostly 46.1 µM), for inactives: top-dose activity change, negative = cytotoxicity, usual class: cytotoxic;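 note: potency is the fitted concentration of half-maximal effect; 0% = DMSO only and -100% = full killing by 100 µM tamoxifen; nearly all actives have a fitted effect of over 55% in size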
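H1299-neo (p53-null) cells, 600/well, were pre-incubated overnight at 37C, then exposed to compounds at up to 46 uM for 24 hr at 32C. Viability was measured as ATP content by luminescence, and AC50 values came from Hill fits.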
S16 F2sN tox: cytotoxicity in S16 Pmp22-F2sN Schwann cells; S16 Pmp22-F2sN Schwann cells viability, CellTiter-Glo, 24 h; Potency, µM (highest dose often 57.5 µM), for the others: at the top dose activity change, negative = cytotoxicity, usual class: cytotoxic; 43,000 compounds, 0.48% hits; AID 1508642; note: potency is the fitted concentration of half-maximal effect; % is set by controls: 0 for no effect and ±100 for the full control effect; nearly all actives have a fitted effect of over 65% in size
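Viability was measured by CellTiter-Glo luminescence (15 min, room temperature). This followed 24 h at 37 °C of compound exposure (23 nL pin transfer) in S16 Pmp22-F2sN Schwann cells, 500-1,000 per well.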
p53null 39C tox: kills p53 null cells at the nonpermissive temperature. Potency, µM (highest dose often 46.1 µM), for the others: at the highest dose activity, negative = cell killing, hits mostly cytotoxic. 55,000 compounds, 0.97% hits. AID 904. H1299 p53-null (neo) cells, 39C, ATPlite viability, 24 h;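 note: potency is the fitted concentration of half-maximal effect; 0% = DMSO only and -100% = full killing by 100 µM tamoxifen; nearly all actives have a fitted effect of over 50% in size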
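Luminescent ATP signal reported cell survival after H1299 lines (neo, p53 null; or p53 A138V) received up to 46 uM compound and 24 hr incubation at 39C.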
mTORC1 inh: inhibitors of mTORC1 signaling in Tsc2-/- p53-/- MEF cells; Tsc2-/- p53-/- MEF, phospho-rpS6 immunofluorescence/PI, 24 h; Potency, µM (top dose mostly 38.3 µM), without a hit: at the top dose activity change, negative = inhibition, usual class: inhibitors; 44,000 compounds, 0.78% hits; AID 493208;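 note: potency is the fitted concentration of half-maximal effect; plate controls were DMSO for no effect and rapamycin for full effect; nearly all actives have a fitted effect of over 50% in size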
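Readout is phospho-S6 Alexa 488 signal normalized to PI per well, reported as % active cells with thresholds set from rapamycin (7.5 nM) and DMSO controls. Cells: Tsc2-/-, p53-/- MEFs, 24 hrs compound at 37 C; PI cell number serves as viability.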
NLuc sat counter: NanoLuc enzyme inhibition artifact for PMP22 screen | shares compounds with PMP22 txn prim | Secreted NLuc enzyme (filtered S16 cell medium), Nano-Glo luminescence | Potency, µM (top dose mostly 57.5 µM), without a hit: at the top dose activity change, negative = inhibition, most hits filed as inhibitors | 690 compounds, 4% hits; note: potency is the fitted concentration of half-maximal effect; % is set by controls: 0 for no effect and ±100 for the full control effect
NLuc Km ctr: counter-screen for PMP22 expression modulators: NanoLuc inhibition at Km. shares compounds with PMP22 txn prim. AID 1508639. Potency, µM (series often up to 57.5 µM), for inactives: top-dose activity change, negative = inhibition, usual class: inhibitors. 690 compounds, 5% hits. secreted NLuc enzyme, coelenterazine luminescence, Km conditions; note: potency is the fitted concentration of half-maximal effect; % is set by controls: 0 for no effect and ±100 for the full control effect
FLuc counter: counter-screen for PMP22 expression modulators: firefly luciferase inhibition; shares compounds with PMP22 txn prim; purified P. pyralis FLuc, luminescence, 10 min; Potency, µM (top dose mostly 57.5 µM), without a hit: at the top dose activity, negative = inhibition, usual class: inhibitors; 690 tested, under 10 active; AID 1508640; note: % of control where 0% means no effect
Target sequence (P08659 whole entry, looked up): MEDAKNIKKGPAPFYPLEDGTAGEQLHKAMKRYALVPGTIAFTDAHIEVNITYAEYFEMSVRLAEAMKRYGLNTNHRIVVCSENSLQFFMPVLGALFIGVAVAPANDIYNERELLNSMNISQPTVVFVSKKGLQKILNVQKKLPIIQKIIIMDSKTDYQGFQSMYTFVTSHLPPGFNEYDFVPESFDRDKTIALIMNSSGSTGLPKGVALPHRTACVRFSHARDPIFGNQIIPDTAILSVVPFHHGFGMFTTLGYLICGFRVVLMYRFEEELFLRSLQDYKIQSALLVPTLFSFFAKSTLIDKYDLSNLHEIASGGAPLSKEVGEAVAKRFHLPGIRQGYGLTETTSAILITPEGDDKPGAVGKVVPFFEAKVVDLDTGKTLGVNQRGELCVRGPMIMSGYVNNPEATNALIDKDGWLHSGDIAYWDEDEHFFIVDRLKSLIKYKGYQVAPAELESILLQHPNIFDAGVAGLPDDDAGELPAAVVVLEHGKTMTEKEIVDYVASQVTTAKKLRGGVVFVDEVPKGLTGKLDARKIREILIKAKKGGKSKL
S16 F2sN tox cnf: confirmation of cytotoxicity in S16 Pmp22-F2sN Schwann cells (luciferase reporters placed in the Pmp22 gene). 690 compounds, 7% hits. Potency, µM (highest dose often 57.5 µM), for the others: at the top dose activity change, negative = viability loss, usual class: cytotoxic. S16 Schwann cells viability, CellTiter-Glo ATP luminescence, 24 h. AID 1508641. shares compounds with PMP22 txn prim; note: potency is the fitted concentration of half-maximal effect; % is set by controls: 0 for no effect and ±100 for the full control effect
PMP22 txn conf: PMP22 transcription modulation, confirmatory. shares compounds with PMP22 txn prim. S16 Schwann cells Pmp22-F2sN, dual luciferase, 24 h. Potency, µM (series often up to 57.5 µM), for the others: top-dose activity change, negative = inhibition, hits mostly inhibitors. 690 compounds, 22% hits; active = clear falling dose curves in both reporters; inconclusive = both reporters move, but less clearly or upward; inactive = either reporter flat; the % is the FLuc reporter signal; note: potency is the fitted concentration of half-maximal effect
Active calls of the source: *; i = inactive; ? = inconclusive; / = not tested or not shown. An excerpt weighted towards active compounds, which were near 3% of everything screened. Unless noted, calls come from the whole dose curve; as a rule, active = well fitted curve in the direction sought with a large enough effect; inconclusive = small, poorly fitted or top-dose-only effect, or another doubt; inactive = no such curve, though single readings can be large; an effect the other way counts as inactive or inconclusive.

SMILES | PMP22 txn prim | OvCa metastasis | p53null 32C tox | S16 F2sN tox | p53null 39C tox | mTORC1 inh | NLuc sat counter | NLuc Km ctr | FLuc counter | S16 F2sN tox cnf | PMP22 txn conf
Oc1ccc(NCc2ccccc2OCc2ccccc2F)cc1 | 20µM* | ? | -1.5% | 28.2µM* | -25.7% | -26.5% | ? | ? | ? | -6.6% | -6.8%
CCC(C)NC(=O)CSc1c2c(nc3cc(Cl)ccc13)CCCC2 (stereo unspecified) | 12.1µM* | 3.1% | 2.1% | 4.1% | -29.9% | -3.1% | ? | ? | 5.3% | 7.2% | ?
CC(C)(C)c1cnc(CSc2cnc(NC(=O)C3CCNCC3)s2)o1 | / | 12.2% | / | / | / | / | / | / | / | / | /
O=C1[C@H](Cc2ccc(O)cc2)N2C(=O)CCN(C(=O)NCc3ccccc3)[C@H]2CN1Cc1cccc2ccccc12 | / | -28.8% | / | / | / | / | / | / | / | / | /
COC(=O)c1ccc(NC(=O)CSc2nc(=O)n(Cc3ccco3)c3c2CCC3)cc1 | 8.29µM* | -5.7% | 8.0% | -11.0% | 16.0% | -8.3% | ? | ? | -13.5% | -1.3% | -43.6%
O=C(NCc1ccccc1)c1cccc(Nc2nc3ccccc3n3nnnc23)c1 | 12.7µM* | 6.5% | -5.1% | ? | -12.8% | -3.0% | -1.5% | 1.8% | 7.3% | 21.7µM* | 13.7µM*
CC(=O)c1cccc(NS(=O)(=O)c2ccc3[nH]c4c(c3c2)CCCCC4)c1 | ? | -10.6% | 31.9% | ? | ? | ? | / | / | / | / | /
C=CC(=O)Nc1cc2c(Nc3ccc(F)c(Cl)c3)ncnc2cc1OCCCN1CCOCC1 | / | -6.2% | / | / | / | / | / | / | / | / | /
COc1ccc(NC(=O)c2cc3c(s2)-c2c(C)cccc2OC3)cc1Cl | 15.8µM* | 20.4% | -11.6% | 28.2µM* | -1.4% | -2.8% | -8.0% | -0.6% | -13.7% | ? | ?
COc1cc(OC)cc(C(=O)Nc2ccc3nc4c(c(Nc5ccc(OC)c(OC)c5)c3c2)CCCC4)c1 | ? | ? | ? | ? | ? | 0.0% | / | / | / | / | /
Cc1ccc(C)n1-c1nnc(N2CCCC(C(=O)Nc3ccccc3Br)C2)s1 (stereo unspecified) | 16.8µM* | -8.9% | 3.6% | -11.6% | -0.4% | -9.0% | -16.9% | ? | -0.4% | 14.0% | -20.0%
COc1cc(C2c3c(oc4ccccc4c3=O)C(=O)N2Cc2ccccc2Cl)ccc1O (stereo unspecified) | 11.5µM* | 9.6% | -22.7% | 2.6% | ? | 2.6% | -9.1% | -4.0% | 3.8% | -7.8% | ?
